Values joined by “and” are separate entries in the source; they are usually repeats but may differ in a detail not shown here. Equal values may be shown once. The campaign covered roughly 420,000 compounds. About 50,000 (12%) were called active. Not shown: some 26% with an inconclusive outcome. Calls follow the shape of the dose curve; as a rule, active = well fitted inhibition curve with a large enough effect; inconclusive = small, poorly fitted or top-dose-only effect; inactive = flat fitted curve, though single readings scatter. The full list was thinned out, with actives kept by preference. A structure can be active in one record and inactive in another.
Experiment: qHTS for Inhibitors of human tyrosyl-DNA phosphodiesterase 1 (TDP1): qHTS in cells in presence of CPT; also: nearly all actives have a fitted effect of over 55% in size
Conditions: chicken DT40 Tdp1-/-;hTDP1 cells + 20 nM CPT, ATP luminescence, 48 h; series mostly up to 46.2 µM; activity change, negative = growth inhibition: at the top concentration
How it was run: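 Chicken DT40 Tdp1-/- cells complemented with human TDP1, 400 cells/well, exposed to compounds plus 20 nM camptothecin for at least 48 h at 37 C; viability read as ATP content by CellTiter-Glo luminescence.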
% is scaled to controls: 0 for no effect and ±100 for the full control effect; potency is read from the fitted curve at half-maximal effect.

Structure (SMILES) | activity change, negative = growth inhibition | Potency
O=C(CSc1nncn1-c1cccnc1)N1CCOCC1 | 18.2% (inactive) | –
Cc1cc(OCCCCOc2ccc(C#N)cc2)ccc1[N+](=O)[O-] | – | 13 µM (active)
CC1CC2=C(CC1/C=N/NC(N)=S)C(C)(C)CCC2 (configuration not stated) | – | 4.11 µM (active)
S=C(NNC(=S)NC1CC2C=CC1C2)NC1CC2C=CC1C2 (configuration not stated) | -3.95% (inactive) | –
CCOc1ccc(NC(=O)Cn2c(=O)n(CCCC(=O)NCc3ccc4c(c3)OCO4)c(=O)c3ccccc32)cc1 | -2.1% (inactive) | –
Cc1ccc(Nc2c(O)nc[nH]c2=O)cc1C | 8.79% (inactive) | –
C/C(=N\NS(=O)(=O)c1ccc(Cl)cc1)c1ccc(NC(=O)c2ccco2)cc1 | -3.84% (inactive) | –
Cc1ccc(NC(=S)NCc2ccccc2Cl)c(C)c1 | – | 23.1 µM (active)
CNC(=O)NC(=O)C(C)N1CCN(C/C=C/c2ccccc2)CC1 (configuration not stated) | 13.1% (inactive) | –
O=S(=O)(NCCS(=O)(=O)N1CCN(c2ccccc2)CC1)c1ccc(F)cc1 | 11.5% (inactive) | –
Brc1cccc(-c2nnn3c2nc(NC2CCCCC2)c2ccccc23)c1 | 0.81% (inactive) | –
O=C1COc2c1ccc(O)c2O | -24.3% (inactive) | –
CC(N)(C(=O)O)c1ccc(-c2nn[nH]n2)cc1 (configuration not stated) | -21.6% (inactive) | –
O=C1c2ccccc2C(=O)c2c1cccc2N1CCN(CCO)CC1 | -17.2% (inactive) | –
Cc1ccc(NC(=O)c2cccc(N(C)C)c2)cc1NC(=O)c1ccc(O)cc1 | – | inactive and 29.9 µM (active)
CC(C)CCn1cnc2c1c(=O)n(CC(=O)NC(N)=O)c(=O)n2Cc1ccccc1 | -21.6% (inactive) | –
CC(C)=CCN1CCN(Cc2ccc(Oc3ncccn3)cc2)CC1CCO (configuration not stated) | -0.653% (inactive) | –
CCC(Sc1nc2n[nH]c(C)c2c(=N)n1-c1ccccc1Cl)C(=O)N(CC)CC (configuration not stated) | – | 18.4 µM (active)
Cc1cc(C(=O)NC2CC(C)(C)Cc3c2cnn3-c2ccccc2)n[nH]1 (configuration not stated) | -10.9% (inactive) | –
O=C1C=CC(=O)N1c1ccc(N2CCCCC2)cc1 | – | 1.16 µM (active)
Cn1c(=O)oc2cc(S(=O)(=O)CCC(=O)NCCc3ccc(Cl)cc3)ccc21 | -4.8% (inactive) | –
CCN(CCO)C(=S)Nc1cc(C(=O)OC)ccc1C(=O)OC | 0.997% (inactive) | –
O=C(CS(=O)(=O)c1cn(Cc2cccc(F)c2)c2ccccc12)N1CCCCC1 | -23.9% (inactive) | –
Cc1ccc(-n2ncc3c(=O)n(Cc4cccc(C(F)(F)F)c4)cnc32)cc1C | 0.615% (inactive) | –
Cc1ccc(C2(C)NC(=O)N(CC(=O)N3CC(=O)Nc4ccccc43)C2=O)cc1 (configuration not stated) | -18.6% (inactive) | –
CC(=O)Nc1ccc(NC(=O)COC(=O)c2ccccc2C(=O)c2ccccc2)cc1 | -29.4% (inactive) | –
COc1ccc(CN(CC(=O)NC2CCCC2)C(=O)CCC(=O)Nc2cc(C)on2)cc1 | -25.2% (inactive) | –

Reference: PubChem BioAssay AID686979 (National Center for Advancing Translational Sciences (NCATS), 2013)
